Data from PubChem BioAssay.
The source made the active and inactive calls. Unless noted, no rule for the calls is given here.

Experiments:
[1] = A549 cell viability effects, profiling panel, calcein-AM fluorescence, 48 h, basal (AID 1162); details: higher = more signal; also: test concentration not given here
[2] = adipocyte viability effects, profiling panel, cell-based, 3T3-L1 adipocytes, calcein-AM fluorescence, 48 h, basal (AID 1163); details: 3T3-L1 adipocytes viability, higher = more signal; also: test concentration not given here
[3] = HepG2 cell viability effects, profiling panel, calcein-AM fluorescence, 48 h, basal (AID 1164); details: higher = more signal; also: test concentration not given here
[4] = MM1S cell viability effects, profiling panel, calcein-AM fluorescence, 48 h, basal (AID 1165); details: higher = more signal;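 also: viability of MM1S multiple myeloma cells under basal unstimulated conditions; test concentration not given here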
[5] = basal RPMI8226 viability, no added stimulus, profiling panel, cell-based, calcein-AM fluorescence, 48 h, PK04 Diversity Set (AID 1166); details: RPMI8226 myeloma viability, higher = more signal;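 also: cells grown under basal conditions without added stimulus; test concentration not given here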
[6] = basal HepG2 mitochondrial membrane potential changes, profiling panel, cell-based, JC-1 fluorescence, 24 h, 100 nL compound (AID 1167); details: higher = more signal; also: test concentration not given here
[7] = basal 3T3-L1 adipocyte mitochondrial potential changes, profiling panel, cell-based, JC-1 fluorescence, 3T3-L1 adipocytes, 24 h, 100 nL compound (AID 1168); details: JC-1 mitochondrial fluorescence, higher = more signal, called active from +8 up or from −8 down; also: test concentration not given here
[8] = basal RPMI8226 mitochondrial membrane potential changes, profiling panel, cell-based, JC-1 fluorescence, 24 h, 100 nL compound (AID 1169); details: RPMI8226 myeloma, JC-1 mitochondrial potential fluorescence, higher = more signal; also: test concentration not given here
[9] = basal MM1S mitochondrial membrane potential changes, profiling panel, cell-based, JC-1 fluorescence, 24 h, 100 nL compound (AID 1170); details: higher = more signal; also: test concentration not given here
[10] = A549 lung cancer cell viability effects, profiling panel, resazurin fluorescence, 24 h, PK04 Diversity Set (AID 1171); details: higher = more signal, called active from +8 up or from −8 down; also: test concentration not given here
[11] = HepG2 liver cancer cell viability effects, profiling panel, resazurin fluorescence, 24 h, PK04 Diversity Set (AID 1172); details: higher = more signal; also: test concentration not given here
[12] = basal S. cerevisiae growth modulation, no modifier, primary screen, OD600, strain BY4716, 24 h, basal condition (AID 1173); details: OD600, 24 h, higher = more signal, called active from +8 up or from −8 down
[13] = MM1S myeloma cell viability, profiling panel, resazurin fluorescence, basal, 24 h, PK04 Diversity Set (AID 1174); details: higher = more signal, called active from +8 up or from −8 down;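 also: MM1S multiple myeloma cell line; test concentration not given here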
[14] = molecular target: Dihydroorotate dehydrogenase (quinone), mitochondrial (Plasmodium falciparum (isolate 3D7)) (UniProt Q08210); assay: PfDHODH enzyme inhibitors, primary screen, biochemical, C-terminal His tag, absorbance 600 nm (AID 1175); details: DCIP absorbance 600 nm, higher = more signal, called active from +8 up or from −8 down;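 also: recombinant parasite enzyme with a five histidine tag at its C terminus; test concentration not given here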
[15] = P. aeruginosa biofilm formation inhibitors, primary screen, strain PAO1, LB-PBS medium, absorbance 600 nm (AID 1176); also: test concentration not given here; details: P. aeruginosa PAO1 growth/biofilm, A600, 12 h; higher = more signal
[16] = S. cerevisiae RM11-1a growth modifiers, primary screen, strain RM11-1a, OD600, basal, 24 h (AID 1177); details: OD600, 24 h, higher = more signal, called active from +8 up or from −8 down;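 also: cultures grown under basal conditions with no added stressor; test concentration not given here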
[17] = E. coli acrAB mutant growth effects, primary screen, E. coli filamentation inducers, strain DRC39, OD650, 24 h (AID 1178); details: higher = more signal, called active from +8 up or from −8 down;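 also: growth measured as culture turbidity by optical density at 650 nm; test concentration not given here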
[18] = E. coli acrAB mutant growth effects, primary screen, E. coli filamentation inducers, strain DRC39, OD650, 48 h (AID 1179);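 also: screen aims at cell division blockers that make cells filament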; details: E. coli DRC39 delta-acrAB growth, higher = more signal, called active from +8 up or from −8 down
[19] = RPMI8226 myeloma cell viability, profiling panel, resazurin fluorescence, basal, 24 h, PK04 Diversity Set (AID 1180); details: higher = more signal;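 also: RPMI8826 multiple myeloma cell line at 5000 cells per well; test concentration not given here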
[20] = molecular target: E3 ubiquitin-protein ligase XIAP (Homo sapiens) (UniProt P98170); assay: XIAP binders, primary screen, biophysical, small-molecule microarray, fluorescence 635 nm (AID 1181); details: small-molecule microarray binding, higher = more signal;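 also: score merges 667 nm emission and signal to noise over triplicate slides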
E3 ubiquitin-protein ligase XIAP (Homo sapiens), sequence (P98170 whole entry, looked up): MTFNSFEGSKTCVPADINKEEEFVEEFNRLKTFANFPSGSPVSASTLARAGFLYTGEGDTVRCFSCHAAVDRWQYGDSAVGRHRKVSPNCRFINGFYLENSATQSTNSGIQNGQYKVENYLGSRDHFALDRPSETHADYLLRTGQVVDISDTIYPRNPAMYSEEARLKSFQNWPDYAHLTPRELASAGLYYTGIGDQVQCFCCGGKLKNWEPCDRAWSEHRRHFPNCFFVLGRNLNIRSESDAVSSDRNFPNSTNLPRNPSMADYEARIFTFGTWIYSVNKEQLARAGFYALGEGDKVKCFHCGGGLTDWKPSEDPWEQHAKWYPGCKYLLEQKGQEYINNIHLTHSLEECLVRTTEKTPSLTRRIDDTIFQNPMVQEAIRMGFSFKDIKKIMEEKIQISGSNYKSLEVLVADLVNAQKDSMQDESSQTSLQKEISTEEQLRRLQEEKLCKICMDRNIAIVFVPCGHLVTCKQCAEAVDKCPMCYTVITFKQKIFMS

Dihydroorotate dehydrogenase (quinone), mitochondrial (Plasmodium falciparum (isolate 3D7)), sequence (Q08210 whole entry, looked up): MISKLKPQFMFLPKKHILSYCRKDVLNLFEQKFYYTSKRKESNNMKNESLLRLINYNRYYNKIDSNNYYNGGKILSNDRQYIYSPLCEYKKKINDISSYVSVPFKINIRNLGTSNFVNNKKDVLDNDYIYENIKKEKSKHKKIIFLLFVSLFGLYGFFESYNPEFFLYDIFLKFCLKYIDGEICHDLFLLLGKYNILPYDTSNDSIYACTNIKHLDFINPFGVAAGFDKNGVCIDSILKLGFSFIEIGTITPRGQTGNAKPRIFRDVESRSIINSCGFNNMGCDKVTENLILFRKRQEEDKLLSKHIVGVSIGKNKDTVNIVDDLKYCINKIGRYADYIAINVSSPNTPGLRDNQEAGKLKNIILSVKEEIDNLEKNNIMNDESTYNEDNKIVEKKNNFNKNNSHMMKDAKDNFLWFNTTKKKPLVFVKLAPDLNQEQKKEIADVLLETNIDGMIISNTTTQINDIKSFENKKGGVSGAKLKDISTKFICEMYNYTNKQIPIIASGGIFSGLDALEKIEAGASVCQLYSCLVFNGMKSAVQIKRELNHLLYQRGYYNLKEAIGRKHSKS

SMILES: CCOC(=O)C[C@H]1[C@H](OC(=O)c2cc3ccccc3oc2=O)[C@@H](NC(=O)c2ccc3ccccc3c2)c2cc(OCCCO)ccc2N1C(=O)Cc1ccc(OC)cc1
- z-score [1]: -0.103
- z-score [2]: 0.528
- z-score [3]: -0.425
- z-score [4]: 0.226
- z-score [5]: 0.0557
- z-score [6]: -0.527
- z-score [7]: 0.06 (inactive)
- z-score [8]: -0.229
- z-score [9]: 0.0571
- z-score [10]: 0.379 (inactive)
- z-score [11]: 0.98
- z-score [12]: -0.399 (inactive)
- z-score [13]: -0.0697 (inactive)
- composite z-score [14]: 0.0533 (inactive)
- z-score [15]: -0.304 (inactive)
- z-score [16]: 0.0085 (inactive)
- z-score [17]: 0.406 (inactive)
- z-score [18]: -0.224 (inactive)
- z-score [19]: -0.137
- composite z-score [20]: -0.169

SMILES: COCC(=C=CC[C@@H](O)c1ccc(OCCO)cc1)CCO
- z-score [1]: 1.46
- z-score [2]: 0.376
- z-score [3]: 0.875
- z-score [4]: 0.676
- z-score [5]: 0.786
- z-score [6]: 1.32
- z-score [7]: 0.87 (inactive)
- z-score [8]: -0.756
- z-score [9]: -1.1
- z-score [10]: 1.12 (inactive)
- z-score [11]: 1.37
- z-score [12]: -0.896 (inactive)
- z-score [13]: 1.1 (inactive)
- composite z-score [14]: -0.789 (inactive)
- z-score [15]: 0.424 (inactive)
- z-score [16]: 0.453 (inactive)
- z-score [17]: 1.41 (inactive)
- z-score [18]: 1.23 (inactive)
- z-score [19]: 2.08
- composite z-score [20]: -0.0949

SMILES: COCCOC(=O)N1C(=O)[C@@]2(c3cc(C#CCC(C(=O)OC)C(=O)OC)ccc31)[C@H](C(=O)NC[C@H](O)c1ccccc1)[C@H]1C(=O)O[C@H](c3ccccc3)[C@H](c3ccccc3)N1[C@@H]2c1ccc(OCCO)cc1
- z-score [1]: -0.248
- z-score [2]: 0.951
- z-score [3]: 0.583
- z-score [4]: 0.152
- z-score [5]: -1.87
- z-score [6]: -0.684
- z-score [7]: 0.407 (inactive)
- z-score [8]: -0.854
- z-score [9]: -0.724
- z-score [10]: -0.873 (inactive)
- z-score [11]: -0.685
- z-score [12]: 2.05 (inactive)
- z-score [13]: -0.0535 (inactive)
- composite z-score [14]: -0.429 (inactive)
- z-score [15]: 3.49 (inactive)
- z-score [16]: 3.11 (inactive)
- z-score [17]: 0.629 (inactive)
- z-score [18]: 0.453 (inactive)
- z-score [19]: -0.291
- composite z-score [20]: 0.0806

SMILES: CC(C)[Si]1(C(C)C)OCc2cc(-c3ccc(-c4ccc(Cl)c(Cl)c4)o3)nc(CCc3ccccc3)c21
- z-score [1]: 0.305
- z-score [2]: 0.405
- z-score [3]: 0.165
- z-score [4]: -3.2
- z-score [5]: -4.26
- z-score [6]: -2.07
- z-score [7]: 0.945 (inactive)
- z-score [8]: -0.838
- z-score [9]: -1.72
- z-score [10]: 1.4 (inactive)
- z-score [11]: 0.822
- z-score [12]: -3.49 (inactive)
- z-score [13]: -1.64 (inactive)
- composite z-score [14]: 0.393 (inactive)
- z-score [15]: 0.149 (inactive)
- z-score [16]: -0.302 (inactive)
- z-score [17]: 1.46 (inactive)
- z-score [18]: 0.643 (inactive)
- z-score [19]: -0.0096
- composite z-score [20]: -0.185

SMILES: COCCCNC(=O)[C@@]1(Sc2ccc(C)cc2)CC(=O)N(Cc2ccccc2Cl)[C@@H]1c1ccc(CO)cc1I
- z-score [1]: 0.217
- z-score [2]: 0.0816
- z-score [3]: -0.115
- z-score [4]: -1.88
- z-score [5]: -2.32
- z-score [6]: -0.51
- z-score [7]: -0.695 (inactive)
- z-score [8]: -0.175
- z-score [9]: -1.76
- z-score [10]: -0.268 (inactive)
- z-score [11]: 0.0727
- z-score [12]: -3.06 (inactive)
- z-score [13]: -3.21 (inactive)
- composite z-score [14]: -2.66 (inactive)
- z-score [15]: 0.242 (inactive)
- z-score [16]: -1.07 (inactive)
- z-score [17]: 0.0085 (inactive)
- z-score [18]: -0.0682 (inactive)
- z-score [19]: -2.38
- composite z-score [20]: -0.138

SMILES: [N-]=[N+]=Nc1ccccc1C[C@]1(C(=O)NCc2ccccc2)COC(c2ccc(OCCCO)cc2)=N1
- z-score [1]: -0.827
- z-score [2]: -0.143
- z-score [3]: -1.65
- z-score [4]: -3.58
- z-score [5]: -4.42
- z-score [6]: 0.789
- z-score [7]: 0.443 (inactive)
- z-score [8]: -1.17
- z-score [9]: -2.33
- z-score [10]: -1.41 (inactive)
- z-score [11]: -0.85
- z-score [12]: 0.858 (inactive)
- z-score [13]: -5.51 (inactive)
- composite z-score [14]: 0.363 (inactive)
- z-score [15]: -0.0837 (inactive)
- z-score [16]: 2.15 (inactive)
- z-score [17]: 0.728 (inactive)
- z-score [18]: 0.161 (inactive)
- z-score [19]: -4.83
- composite z-score [20]: 0.212

SMILES: COc1ccc(C#Cc2ccc3c(c2)[C@]2(C(=O)N3)[C@H](c3ccc(OCCO)cc3)N3[C@H](c4ccccc4)[C@H](c4ccccc4)OC(=O)[C@H]3[C@@H]2C(=O)N2CCc3cc(OC)c(OC)cc3C2)cc1
- z-score [1]: 0.0926
- z-score [2]: 0.485
- z-score [3]: 0.477
- z-score [4]: -1.25
- z-score [5]: 0.343
- z-score [6]: 0.37
- z-score [7]: 3.73 (inactive)
- z-score [8]: -1.23
- z-score [9]: -1.49
- z-score [10]: -0.0906 (inactive)
- z-score [11]: 0.36
- z-score [12]: 2.06 (inactive)
- z-score [13]: -0.224 (inactive)
- composite z-score [14]: -1.84 (inactive)
- z-score [15]: 2.68 (inactive)
- z-score [16]: 2.33 (inactive)
- z-score [17]: -0.479 (inactive)
- z-score [18]: -0.324 (inactive)
- z-score [19]: 0.0844
- composite z-score [20]: 0.107

SMILES: C#C[C@@H](CC)O[Si](C#CCCCC#N)(C(C)C)C(C)C
- z-score [1]: -0.533
- z-score [2]: -0.87
- z-score [3]: -0.168
- z-score [4]: -3.16
- z-score [5]: -0.501
- z-score [6]: -0.626
- z-score [7]: 0.117 (inactive)
- z-score [8]: -0.45
- z-score [9]: -1.73
- z-score [10]: -0.0413 (inactive)
- z-score [11]: -0.276
- z-score [12]: -17.4 (active)
- z-score [13]: -0.651 (inactive)
- composite z-score [14]: -1.06 (inactive)
- z-score [15]: 0.113 (inactive)
- z-score [16]: -2.5 (inactive)
- z-score [17]: 0.0725 (inactive)
- z-score [18]: 0.173 (inactive)
- z-score [19]: -0.221
- composite z-score [20]: -0.142

SMILES: C=C[C@@H](C)[C@H](O)c1ccc(OCCO)cc1
- z-score [1]: 0.283
- z-score [2]: 0.154
- z-score [3]: -0.0484
- z-score [4]: 0.0554
- z-score [5]: -0.289
- z-score [6]: 1.2
- z-score [7]: 0.0591 (inactive)
- z-score [8]: 0.948
- z-score [9]: -0.612
- z-score [10]: -0.0272 (inactive)
- z-score [11]: 0.0075
- z-score [12]: -0.731 (inactive)
- z-score [13]: 0.088 (inactive)
- composite z-score [14]: -0.445 (inactive)
- z-score [15]: 0.0852 (inactive)
- z-score [16]: 0.164 (inactive)
- z-score [17]: 1.02 (inactive)
- z-score [18]: 0.856 (inactive)
- z-score [19]: -0.127
- composite z-score [20]: -0.184
